Laboratory results reported in PubChem BioAssay (EPA / NIEHS).
Activity calls are given as the source filed them. Rule for the calls: active = hit-call score of the fitted dose curve at least 0.9, where 1 is the maximum; inactive = score below 0.9.

Assay: CCTE_Deisenroth_5AR_NBTE_acceptor: CCTE's 5alpha-reductase NanoBRET Target Engagement Assay - Autofluorescence Screen, Deisenroth Lab (AID 2284321);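 note: compound fluorescence in the acceptor channel under 460 nm excitation flags autofluorescence artifacts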
Conditions: actives raise or lower the signal
Method: CCTE_Deisenroth_5AR NBTE (5alpha-reductase NanoBRET Target Engagement Assay) is a cell-based, single-readout assay that uses HEK293T, a human kidney cell line, with measurements taken at 5 hours after chemical dosing in a 384 well plate. This assay includes a primary and secondary screen as well as an autofluorscence screen.CCTE_Deisenroth_5AR NBTE_acceptor is one of four assay components measured from the CCTE_Deisenroth_5AR NBTE assay. It is designed to make measurements of resonant fluorescence generated by bioluminescent energy transfer to a target fluorophore, as detected by fluorescence intensity emission signals using spectrometry technology.Data from the assay component CCTE_Deisenroth_5AR NBTE_acceptor was analyzed into 1 assay endpoint. This assay endpoint, CCTE_Deisenroth_5AR NBTE_acceptor, was analyzed with bidirectional fitting relative to DMSO as the negative control and baseline of activity. Using a type of inducible reporter, gain or loss-of-signal activity can be used to understand changes in the acceptor fluorescence as related to 5alpha-reductase catalytic function. Furthermore, this assay endpoint can be referred to as a secondary readout, because this assay has produced multiple assay endpoints where this one serves an artifact detection function.
Chemicals from the blinded ToxCast library were diluted 1000-fold in DMSO to an assumed nominal concentration of 100 uM. Samples were scanned in three independent runs (n=3) on a multi-mode plate reader at a fixed excitation wavelength of 460 nm with emission filter set at […]. For reference, tracer was included at DMSO-solubilized concentrations of 100 uM (the top tested concentration for each test chemical) and 600 nM (the final working concentration of the tracer probe).

SMILES	outcome	AC50
CCC1(c2ccc(N)cc2)CCC(=O)NC1=O (stereo unspecified)	inactive	–
C[C@@H]1C[C@@H]([C@H](O)CC2CC(=O)NC(=O)C2)C(=O)[C@@H](C)C1	inactive	–
O=C(Nc1ccc2[nH]ccc2c1)c1cc2cc(F)ccc2n1Cc1cccc(F)c1	inactive	–
c1cc[c]([Hg][c]2ccccc2)cc1	inactive	–
CC(=O)[O][Hg][c]1ccccc1	–	25.3 µM (active)
CCOP(=S)(OCC)Oc1nc(Cl)c(Cl)cc1Cl	inactive	–
O=C1C(Cl)=C(Cl)C(=O)c2ccccc21	inactive	–
CCC[CH2][Sn]([CH2]CCC)([CH2]CCC)[O]C(=O)c1ccccc1	–	6.56 µM (active)
CCN1CCC2(CC1)COc1cc3c(cc12)N(C(=O)c1ccc(-c2ccc(-c4nnc(C)o4)cc2C)cc1)CC3	–	2.17 µM (active)
C[C@H]1CCCC(=O)CCC/C=C/c2cc(O)cc(O)c2C(=O)O1	inactive	–
CC(C)(c1ccc(OCC2CO2)cc1)c1ccc(OCC2CO2)cc1 (stereo unspecified)	inactive	–
O=C(O)C(F)(F)C(F)(F)C(F)(F)C(F)(F)C(F)(F)C(F)(F)C(F)(F)C(F)(F)C(F)(F)C(F)(F)F	inactive	–
O=[N+]([O-])c1ccc(O)c([N+](=O)[O-])c1	inactive	–
O=C(OC1CCCCC1)c1ccccc1C(=O)OC1CCCCC1	inactive	–
C=C(C)C(=O)[O][Sn]([CH2]CCC)([CH2]CCC)[CH2]CCC	–	5.27 µM (active)
N#CN=C(N)N	inactive	–
